Laboratory results: PubChem BioAssay (EPA / NIEHS)
Where “and” joins values, the source holds several entries; their conditions need not be identical. Identical values can stand only once. More than one record can exist for a structure, and the calls need not agree. Calls of active or inactive are those of the source. The calls were made as follows, unless noted: active = hit-call score of the fitted dose curve at least 0.9, where 1 is the maximum; inactive = score below 0.9.

Tests used:
[1] = read-out: Interleukin-1 alpha (IL1a), IL1A (gene 3552); assay: BSK_LPS_IL1a: BioMAP Diversity Plus: LPS Assay for Interleukin-1 alpha (IL1a) Biomarker Activity (AID 2283080); conditions: primary human HUVEC with PBMC; actives raise or lower the signal
Method in brief: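 HUVEC/PBMC co-culture, LPS system; 24 h after dosing; IL-1a by ELISA; gain or loss of signal fitted bidirectionally vs DMSO baseline.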

[2] = BSK_LPS_PGE2: BioMAP Diversity Plus: LPS Assay for Prostaglandin E2 (PGE2) Biomarker Activity (AID 2283082); conditions: primary human HUVEC with PBMC; actives raise or lower the signal;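 as to AC50: secreted prostaglandin E2 measured by ELISA in LPS-stimulated co-culture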
Method in brief: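 HUVEC plus human PBMC co-culture stimulated with LPS; secreted PGE2 quantified by ELISA 24 h after chemical dosing. Activity fitted bidirectionally against DMSO baseline; parallel SRB staining (0.1% SRB after 10% TCA fixation, 560 nm) flags overt cytotoxicity.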

[3] = read-out: Macrophage colony-stimulating factor (MCSF), CSF1 (gene 1435); assay: BSK_LPS_MCSF: BioMAP Diversity Plus: LPS Assay for Macrophage colony-stimulating factor (MCSF) Biomarker Activity (AID 2283083); conditions: primary human HUVEC with PBMC; actives raise or lower the signal
Method in brief: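 HUVEC + PBMC co-culture (human primary), 24 h post-dose; M-CSF by ELISA; gain/loss of signal fitted bidirectionally vs DMSO baseline.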

[4] = read-out: Tissue Factor, F3 (gene 2152); assay: BSK_LPS_TissueFactor: BioMAP Diversity Plus: LPS Assay for Tissue Factor Biomarker Activity (AID 2283084); conditions: primary human HUVEC with PBMC; actives raise or lower the signal
Method in brief: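 HUVEC/PBMC co-culture, LPS-activated; CD142 ELISA read 24 h post-dose; bidirectional curve fit vs DMSO negative control.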

[5] = read-out: Tumor necrosis factor (Homo sapiens) (UniProt P01375); assay: BSK_LPS_TNFa: BioMAP Diversity Plus: LPS Assay for Tumour Necrosis Factor alpha (TNFa) Biomarker Activity (AID 2283085); conditions: primary human HUVEC with PBMC; actives raise or lower the signal
Method in brief: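 Human umbilical vein endothelial cells co-cultured with PBMC and stimulated with LPS. TNFa was measured by ELISA 24 h after chemical dosing, fitted bidirectionally relative to DMSO.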

[6] = read-out: Vascular cell adhesion molecule 1 (VCAM1), VCAM1 (gene 7412); assay: BSK_LPS_VCAM1: BioMAP Diversity Plus: LPS Assay for Vascular cell adhesion molecule 1 (VCAM1) Biomarker Activity (AID 2283086); conditions: primary human HUVEC with PBMC; actives raise or lower the signal
Method in brief: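 Human umbilical vein endothelial cells co-cultured with PBMC and stimulated with LPS; VCAM-1 measured by ELISA 24 h after dosing. Bidirectional curve fitting against DMSO baseline; cytotoxicity tracked in parallel by SRB total-protein staining.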

CD38, CD38 (gene 952) = assay: BSK_SAg_CD38: BioMAP Diversity Plus: SAg Assay for CD38 Biomarker Activity (AID 2283087); conditions: primary human HUVEC with PBMC; actives raise or lower the signal
Method in brief: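 Human HUVEC plus PBMC co-culture stimulated with superantigen; CD38 measured by ELISA 24 h after chemical dosing. Fluorescence read-out, bidirectional fit against DMSO; cytotoxicity tracked in parallel by SRB and Alamar Blue.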

CD40, CD40 (gene 958) = assay: BSK_SAg_CD40: BioMAP Diversity Plus: SAg Assay for CD40 Biomarker Activity (AID 2283088); conditions: primary human HUVEC with PBMC; actives raise or lower the signal
Method in brief: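 HUVEC/PBMC co-culture, 24 h post-dose; CD40 by ELISA, fluorescence intensity; bidirectional fit vs DMSO negative control.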

[7] = read-out: Monocyte Chemoattractant Protein-1 (MCP1), CCL2 (gene 6347); assay: BSK_SAg_MCP1: BioMAP Diversity Plus: SAg Assay for Monocyte Chemoattractant Protein-1 (MCP1) Biomarker Activity (AID 2283090); conditions: primary human HUVEC with PBMC; actives raise or lower the signal
Method in brief: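 MCP-1 levels in the endothelial–PBMC SAg co-culture were quantified by ELISA at 24 h post-dosing; both increases and decreases versus DMSO scored. Cytotoxicity monitored by SRB total protein in parallel cultures.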

[8] = read-out: E-selectin (Homo sapiens) (UniProt P16581); assay: BSK_SAg_Eselectin: BioMAP Diversity Plus: SAg Assay for Eselectin Biomarker Activity (AID 2283091); conditions: primary human HUVEC with PBMC; actives raise or lower the signal
Method in brief: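 E-selectin ELISA readout at 24 h post-dosing in human umbilical vein endothelial cell/PBMC co-culture; gain or loss of signal fitted relative to DMSO baseline.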

[9] = read-out: Monokine induced gamma interferon (MIG), CXCL9 (gene 4283); assay: BSK_SAg_MIG: BioMAP Diversity Plus: SAg Assay for Monokine induced gamma interferon (MIG) Biomarker Activity (AID 2283092); conditions: primary human HUVEC with PBMC; actives raise or lower the signal
Method in brief: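 Endothelial cells and PBMC were co-cultured, exposed to test chemicals, and sampled 24 h later. MIG was measured by ELISA, and responses were fitted in both directions relative to DMSO.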

[10] = BSK_SAg_PBMCCytotoxicity: PBMC Cytotoxicity Assessment in the BioMAP Diversity Plus: SAg Assay (AID 2283093); conditions: primary human HUVEC with PBMC;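 also: PBMC viability measured as Alamar Blue reduction fluorescence at 546/580 nm; fitted both ways against DMSO so a hit may be loss or gain of signal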;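 as to AC50: PBMC superantigen activated with SEB plus TSST-1 one hour after compound addition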
Method in brief: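 HUVEC/PBMC co-culture; PBMC exposed to chemical 1 h before SEB and TSST-1 activation (20 ng/mL each), incubated 90 h, then Alamar Blue 6 h, fluorescence 546/580 nm. Bidirectional fit versus DMSO baseline.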

[11] = read-out: Interleukin-8 (IL8), CXCL8 (gene 3576); assay: BSK_SAg_IL8: BioMAP Diversity Plus: SAg Assay for Interleukin-8 (IL8) Biomarker Activity (AID 2283094); conditions: primary human HUVEC with PBMC; actives raise or lower the signal
Method in brief: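 Human umbilical vein endothelial cells co-cultured with PBMC, stimulated with superantigen; IL-8 measured by ELISA 24 h after chemical dosing. Bidirectional fitting versus DMSO; SRB staining in parallel cultures tracks cytotoxicity.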

[12] = BSK_SAg_Proliferation: Cell Proliferation Assessment in the BioMAP Diversity Plus: SAg Assay (AID 2283095); conditions: primary human HUVEC with PBMC
Method in brief: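 Human umbilical vein endothelial cells co-cultured with PBMC; sulforhodamine B total-protein staining (0.1% SRB after 10% TCA fixation, absorbance 560 nm) at 96 h in sub-confluent culture. Fitted bidirectionally against DMSO.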

[13] = BSK_SAg_SRB: Viability Assessment in the BioMAP Diversity Plus: SAg Assay (AID 2283096); conditions: primary human HUVEC with PBMC;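 also: cells read one day after compound addition; hits may be either gain or loss of signal compared with DMSO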
Method in brief: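 Human umbilical vein endothelial cells co-cultured with PBMC, read 24 h after compound dosing. Total protein measured by sulforhodamine B staining (0.1% SRB after 10% TCA fixation, absorbance 560 nm); bidirectional fit versus DMSO baseline.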

CD69, CD69 (gene 969) = assay: BSK_SAg_CD69: BioMAP Diversity Plus: SAg Assay for CD69 Biomarker Activity (AID 2283089); conditions: primary human HUVEC with PBMC; actives raise or lower the signal;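 as to AC50: cell surface CD69 protein quantified by ELISA with fluorescence detection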
Method in brief: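 Primary human vascular co-culture (umbilical vein endothelium with peripheral blood mononuclear cells) exposed to test chemical for 24 h. CD69 levels quantified by fluorescence ELISA; DMSO served as negative control for bidirectional fitting.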

[14] = molecular target: human CYP2D6, CYP2D6 (gene 1565) (UniProt P10635); assay: NVS_ADME_hCYP2D6: NovaScreen (NVS) CYP450-related Enzyme Activity (ADME) Assay for human CYP2D6 (AID 2283107; active = hit-call score of the fitted dose curve at least 0.9, where 1 is the maximum)
Method in brief: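 Fluorescence intensity read 1 h post-dosing; insect-cell-expressed recombinant protein with fluorogenic substrate, no cells. Activity is scored as signal loss relative to acetonitrile baseline, first at a single 10 uM concentration in duplicate, then as concentration series for confirmed actives.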

Measured: AC50

Tumor necrosis factor (Homo sapiens), sequence (P01375 whole entry, looked up): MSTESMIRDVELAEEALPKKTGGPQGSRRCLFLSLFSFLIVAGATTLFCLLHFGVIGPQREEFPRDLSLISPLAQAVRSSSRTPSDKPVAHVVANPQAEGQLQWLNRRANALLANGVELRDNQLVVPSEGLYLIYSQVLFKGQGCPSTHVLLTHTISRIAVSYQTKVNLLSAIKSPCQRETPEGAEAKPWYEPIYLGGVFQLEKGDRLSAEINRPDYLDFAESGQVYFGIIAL
E-selectin (Homo sapiens), sequence (P16581 whole entry, looked up): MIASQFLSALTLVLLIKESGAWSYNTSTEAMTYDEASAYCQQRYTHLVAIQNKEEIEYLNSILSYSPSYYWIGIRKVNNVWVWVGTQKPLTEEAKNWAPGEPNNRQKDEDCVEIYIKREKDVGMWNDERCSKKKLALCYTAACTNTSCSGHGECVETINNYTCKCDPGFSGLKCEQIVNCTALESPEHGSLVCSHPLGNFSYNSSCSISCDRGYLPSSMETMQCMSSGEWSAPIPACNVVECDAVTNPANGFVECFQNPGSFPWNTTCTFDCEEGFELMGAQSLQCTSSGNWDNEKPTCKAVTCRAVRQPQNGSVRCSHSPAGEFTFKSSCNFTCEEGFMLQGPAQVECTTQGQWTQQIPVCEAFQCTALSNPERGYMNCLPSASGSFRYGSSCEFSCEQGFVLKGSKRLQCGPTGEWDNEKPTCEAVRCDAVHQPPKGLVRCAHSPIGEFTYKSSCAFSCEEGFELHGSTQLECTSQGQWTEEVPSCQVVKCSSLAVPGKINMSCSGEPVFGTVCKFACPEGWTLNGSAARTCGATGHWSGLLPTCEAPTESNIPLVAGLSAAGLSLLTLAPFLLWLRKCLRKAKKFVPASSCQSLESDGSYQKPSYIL
human CYP2D6, CYP2D6 (gene 1565), sequence (P10635 whole entry, looked up): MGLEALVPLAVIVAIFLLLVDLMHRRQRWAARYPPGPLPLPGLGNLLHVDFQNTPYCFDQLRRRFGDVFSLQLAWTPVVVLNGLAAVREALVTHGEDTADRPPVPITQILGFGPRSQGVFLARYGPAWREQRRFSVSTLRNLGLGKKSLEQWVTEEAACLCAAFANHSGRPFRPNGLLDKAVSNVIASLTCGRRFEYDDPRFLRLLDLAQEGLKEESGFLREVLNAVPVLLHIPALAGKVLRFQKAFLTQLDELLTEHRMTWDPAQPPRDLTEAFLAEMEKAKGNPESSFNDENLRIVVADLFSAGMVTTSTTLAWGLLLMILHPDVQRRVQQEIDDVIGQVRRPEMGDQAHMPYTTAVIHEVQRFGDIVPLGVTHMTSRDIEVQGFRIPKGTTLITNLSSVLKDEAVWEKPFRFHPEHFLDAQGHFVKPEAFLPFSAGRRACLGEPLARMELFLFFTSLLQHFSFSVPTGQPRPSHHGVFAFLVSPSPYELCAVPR

O=S(=O)(Cl)C(F)(F)C(F)(F)C(F)(F)C(F)(F)C(F)(F)C(F)(F)C(F)(F)C(F)(F)F
active: [2] 46.8 µM and 42.8 µM | [8] 37.5 µM | [13] 43.2 µM and 55.5 µM
inactive: [1] | [3] | [4] | [5] | [6] | CD38, CD38 (gene 952) | CD40, CD40 (gene 958) | [7] | [8] | [9] | [10] | [11] | [12]

C=CC(=O)OCC(F)(F)C(F)(F)C(F)(F)COC(=O)C=C
active: [1] 15.5 µM and 12.1 µM | [2] 8.09 µM and 8.04 µM | [3] 14.9 µM and 8.27 µM | [4] 21.9 µM and 20.2 µM | [5] 14.9 µM and 15.7 µM | [6] 15.1 µM and 8.51 µM | CD38, CD38 (gene 952) 14.2 µM | CD40, CD40 (gene 958) 16.3 µM and 12.2 µM | [7] 22.5 µM and 14 µM | [8] 8.53 µM and 9.25 µM | [9] 19.3 µM and 18.6 µM | [10] 14.2 µM and 12.8 µM | [11] 14.2 µM and 5.57 µM | [12] 6.99 µM and 5.35 µM | [13] 43.7 µM and 45.6 µM

FC(F)(F)C(F)(F)C(F)(F)C(F)(F)C(F)(F)C(F)(F)C(F)(F)CCI
not listed: CD69, CD69 (gene 969) | [14]
inactive: all other assays above

O=C(Cl)C(F)(F)C(F)(F)C(F)(F)C(F)(F)C(F)(F)C(F)(F)F
not listed: CD69, CD69 (gene 969) | [14]
inactive: all other assays above

O=C(O)C(F)(F)C(F)(F)C(F)(F)C(=O)O
not listed: [14]
inactive: all other assays above

CC(C)=CCCC(C)O (stereo not given)
inactive: [14]

OCC(O)CC(F)(F)C(F)(F)C(F)(F)C(F)(F)F (stereo not given)
not listed: CD69, CD69 (gene 969) | [14]
inactive: all other assays above

FC(F)(F)C(F)(F)C(F)(F)C(F)(F)C(F)(F)C(F)(F)CC[Si](Cl)(Cl)Cl
not listed: [14]
inactive: all other assays above

OC(O)C(F)(F)C(F)(F)F
not listed: CD69, CD69 (gene 969) | [14]
inactive: all other assays above

CCN(CC)c1ccc(N=Nc2ccccc2)cc1
inactive: [2] | [4] | [5] | [6] | [9]
active: [1] 34.4 µM | [3] 20 µM | CD38, CD38 (gene 952) 27.5 µM | CD40, CD40 (gene 958) 14.2 µM | CD69, CD69 (gene 969) 14.3 µM | [7] 30.2 µM | [8] 13.8 µM | [10] 20 µM | [11] 29.4 µM | [12] 12.7 µM | [13] 29.5 µM
